Results published in ChEMBL document CHEMBL4513216, “Probing the Open Global Health Chemical Diversity Library for Multistage-Active Starting Points for Next-Generation Antimalarials” (ACS Infect Dis, 2020).
In all, about 69,000 compounds went through this assay and about 8,600 (12%) showed an effect of 50% or more. The sample as a whole holds a higher share of strong results than the screen did.

test system: Plasmodium berghei; experiment: Screen against P. berghei liver stage (PbLuc), transformed with Luciferase, at 10uM; type: functional, HepG2; conditions: tested at 10 uM

Q: Which INHIBITION does the source give for `CN(Cc1ccc(-n2cccn2)cc1)CC1CCCN1c1cccnn1` (centres undefined) here?
A: 9.64%

Q: How did the INHIBITION turn out when `COCc1ncc(CN2CCC3(CCNC(=O)CC3)CC2)cn1` was run?
A: -47%

Q: With `O=C(CC1CC1)N[C@@H]1CN(c2ncccn2)C[C@@H]2CCCO[C@@H]21` as the compound, how does the INHIBITION read?
A: -29.3%

Q: Which INHIBITION does the source give for `CCOC(=O)[C@H]1CNC[C@H]1C(=O)OCC` here?
A: 22%

Q: For `CNC(=O)c1cnc(C=Cc2cc(OC)c3c(c2)OCCO3)s1`, which INHIBITION is on record?
A: 41.4%

Q: `CN1CCN(C(=O)c2n[nH]c3c2CN(C2CCOC2)CC3)CC1` (centres undefined) was tested. Which INHIBITION did it give?
A: 22.3%

Q: `O=C(COc1ccccc1Br)N1CCOc2ccncc21` was tested. Which INHIBITION did it give?
A: 9.35%

Q: Which INHIBITION does the source give for `NC(=O)NC(=O)C(c1ccccc1)N1CCN(Cc2ccc(Cl)s2)CC1` (centres undefined) here?
A: 50.4%

Q: For `Cc1cnc(C(=O)N2C[C@@H]3[C@@H](C2)OCC(=O)N3CC2CCCC2)cn1`, which INHIBITION is on record?
A: -18.5%

Q: `Cc1csc2c(=O)n3c(nc12)CCN(C(=O)c1cccnc1)CC3` was tested. Which INHIBITION did it give?
A: 36.4%

Q: For `NC(=O)CN(C(=O)Cc1cccc(C(F)(F)F)c1)C1CCCC1`, which INHIBITION is on record?
A: -23.1%

Q: With `CNS(=O)(=O)c1cccc(C(C)NCc2cccc(C)c2C)c1` (centres undefined) as the compound, how does the INHIBITION read?
A: 52.6%

Q: `COc1cccc(F)c1-c1c[nH]c(C)n1` was tested. Which INHIBITION did it give?
A: 11.8%

Q: For `CC1CCN(C(=O)C2CCCN(C(=O)Nc3ccccn3)C2)CC1` (centres undefined), which INHIBITION is on record?
A: 89.6%

Q: For `OC1CCN(Cc2ccnc(-c3cccnc3)n2)CC1`, which INHIBITION is on record?
A: 42.4%

Q: For `CNc1cc(C)nc(C2CN(Cc3cncs3)CCO2)c1` (centres undefined), which INHIBITION is on record?
A: 11.1%

Q: With `NC(=O)C1CCN(C(=O)NCCOc2ccc3c(c2)CCC3)CC1` as the compound, how does the INHIBITION read?
A: 5.45%

Q: For `COc1ccc(CN(C)C2CCN(S(C)(=O)=O)CC2)c2cccnc12`, which INHIBITION is on record?
A: 30.5%

Q: `CC(Nc1nccc(CCC(F)(F)F)n1)c1nc(-c2ccccn2)no1` (centres undefined) was tested. Which INHIBITION did it give?
A: 21.2%

Q: How did the INHIBITION turn out when `N#Cc1ccc(OCCN2CCNC(=O)C2c2cccs2)cc1` (centres undefined) was run?
A: 3.04%

Q: How did the INHIBITION turn out when `COc1ncc(-c2nccn2CCN(C)C)cn1` was run?
A: -13.2%

Q: `CC(C)n1ccnc1C1CCCN(c2nc3ccccc3s2)C1` (centres undefined) was tested. Which INHIBITION did it give?
A: 61.2%

Q: How did the INHIBITION turn out when `Cc1cnc(C(=O)NC(COCC(C)C)c2ccco2)cn1` (centres undefined) was run?
A: 36.1%

Q: For `O=C(Cn1cccn1)NCC(c1cccs1)N1CCCC1` (centres undefined), which INHIBITION is on record?
A: 28%

Q: How did the INHIBITION turn out when `Cc1ncc(CC(=O)N2CCC(N3C[C@@H](C)O[C@@H](C)C3)CC2)c(=O)[nH]1` was run?
A: 37.4%

Q: Which INHIBITION does the source give for `COc1ncccc1CN1C[C@@H]2CN(c3ncccn3)C[C@@H]2C1` here?
A: 47.4%

Q: Which INHIBITION does the source give for `O=C(Nc1nc(-c2ccccc2)ns1)N1CCC(CO)CC1` here?
A: -95.1%

Q: `O=c1cc(N2CCCC2)cnn1CCc1cccc(F)c1` was tested. Which INHIBITION did it give?
A: 52.6%

Q: With `CCN1CC(COC(=O)c2ccc(N(C)C)cc2F)CC1=O` (centres undefined) as the compound, how does the INHIBITION read?
A: -56.7%

Q: `Cc1nc(Nc2ncccn2)cc(C2CCCN2CC(C)C)n1` (centres undefined) was tested. Which INHIBITION did it give?
A: 56.3%

Q: With `CN(Cc1ccncc1)C(=O)[C@H]1CSCN1C(=O)OC(C)(C)C` as the compound, how does the INHIBITION read?
A: -12.1%

Q: Which INHIBITION does the source give for `c1cc(CN2C[C@@H]3OCCN(CC4CCCO4)[C@@H]3C2)ccn1` (some centres undefined) here?
A: -1.55%

Q: How did the INHIBITION turn out when `Cc1cc(C(=O)NCc2ccnc(N3CCN(C)CC3)c2)no1` was run?
A: 17.34%

Q: How did the INHIBITION turn out when `C[C@H](C(=O)N1Cc2ccccc2CC2(CCCN2C)C1)c1ccccc1` (some centres undefined) was run?
A: 51.6%
